# Measurements from publication PMC7862700, “An all-to-all approach to the identification of sequence-specific readers for epigenetic DNA modifications on cytosine”.
# Tests used:
# Assay in all cases: DAPPL (digital affinity profiling via proximity ligation, sequencing); 10 mM Tris-HCl pH 7.5, 50 mM NaCl, 1 mM DTT, 4% glycerol, room temperature, 30 min; GST-TFs on glutathione beads, 16-mer random dsDNA library, 0.1% formaldehyde crosslink after washing; high values mean tight binding
# FLI1 = molecular target: T1, FLI1 (Homo sapiens, UniProt Q01543 1-452); settings: protein: recombinant; tags: N-terminal GST; dsDNA, one strand shown
# T1 sequence: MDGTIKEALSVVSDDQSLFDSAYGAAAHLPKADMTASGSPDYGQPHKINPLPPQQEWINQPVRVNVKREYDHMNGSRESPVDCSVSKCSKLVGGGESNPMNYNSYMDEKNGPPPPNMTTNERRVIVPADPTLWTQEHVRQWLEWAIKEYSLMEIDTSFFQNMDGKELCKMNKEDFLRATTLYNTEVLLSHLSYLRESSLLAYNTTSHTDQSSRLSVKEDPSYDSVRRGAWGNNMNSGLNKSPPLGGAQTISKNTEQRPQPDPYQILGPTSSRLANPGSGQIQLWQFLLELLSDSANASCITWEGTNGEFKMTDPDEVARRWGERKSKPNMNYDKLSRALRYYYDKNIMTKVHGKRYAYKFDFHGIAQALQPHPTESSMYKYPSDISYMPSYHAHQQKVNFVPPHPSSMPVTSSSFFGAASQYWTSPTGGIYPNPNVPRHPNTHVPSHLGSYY
# Outline: (§1)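 Human transcription factors fused to GST were expressed in yeast, captured on glutathione beads, given DNA barcodes and pooled with a GST-only negative control. Pools were incubated with 200 nmole of a 16-mer random double-stranded DNA library in Tris/NaCl/DTT/glycerol buffer at room temperature for 30 min. They were then washed, crosslinked with 0.1% formaldehyde, proximity-ligated (BsaI/T4 ligase, 1 h, 37 °C), PCR-amplified and sequenced on an Illumina NextSeq500. Binding signal is each 6-mer's read frequency for a factor divided by its frequency for the GST control.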
# ELK1 = molecular target: T2, ELK1 (Homo sapiens, UniProt P19419 1-428); settings: protein: recombinant; tags: N-terminal GST; dsDNA, one strand shown
# T2 sequence: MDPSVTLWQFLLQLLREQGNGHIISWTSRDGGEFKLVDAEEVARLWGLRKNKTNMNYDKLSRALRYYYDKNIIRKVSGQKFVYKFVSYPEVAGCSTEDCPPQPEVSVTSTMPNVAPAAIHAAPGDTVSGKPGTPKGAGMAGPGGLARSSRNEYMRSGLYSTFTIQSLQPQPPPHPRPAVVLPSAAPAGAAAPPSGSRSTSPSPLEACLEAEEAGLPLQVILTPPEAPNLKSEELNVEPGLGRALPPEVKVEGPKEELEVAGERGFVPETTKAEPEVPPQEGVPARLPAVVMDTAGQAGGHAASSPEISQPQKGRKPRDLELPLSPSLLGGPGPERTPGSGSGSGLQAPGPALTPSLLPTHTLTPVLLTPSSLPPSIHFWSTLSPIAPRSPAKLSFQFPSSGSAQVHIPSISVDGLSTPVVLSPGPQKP
# Outline: as §1
# GABPA = molecular target: T3, GABPA (Homo sapiens, UniProt Q06546 1-454); settings: protein: recombinant; tags: N-terminal GST; dsDNA, one strand shown
# T3 sequence: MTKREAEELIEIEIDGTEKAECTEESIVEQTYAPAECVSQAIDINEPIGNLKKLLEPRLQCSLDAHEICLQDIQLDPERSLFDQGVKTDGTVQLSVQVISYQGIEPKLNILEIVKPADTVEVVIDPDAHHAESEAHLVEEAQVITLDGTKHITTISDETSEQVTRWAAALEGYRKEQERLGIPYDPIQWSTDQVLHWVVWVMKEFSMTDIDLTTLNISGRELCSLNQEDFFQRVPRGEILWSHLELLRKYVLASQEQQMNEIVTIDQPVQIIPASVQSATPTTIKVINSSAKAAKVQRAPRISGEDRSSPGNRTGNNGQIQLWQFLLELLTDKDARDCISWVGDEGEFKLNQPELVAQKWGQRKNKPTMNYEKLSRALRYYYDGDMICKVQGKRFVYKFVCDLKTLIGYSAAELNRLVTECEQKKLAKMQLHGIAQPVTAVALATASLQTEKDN
# Outline: as §1
# ERG = molecular target: T4, ERG (Homo sapiens, UniProt P11308 1-479); settings: protein: recombinant; tags: N-terminal GST; dsDNA, one strand shown
# T4 sequence: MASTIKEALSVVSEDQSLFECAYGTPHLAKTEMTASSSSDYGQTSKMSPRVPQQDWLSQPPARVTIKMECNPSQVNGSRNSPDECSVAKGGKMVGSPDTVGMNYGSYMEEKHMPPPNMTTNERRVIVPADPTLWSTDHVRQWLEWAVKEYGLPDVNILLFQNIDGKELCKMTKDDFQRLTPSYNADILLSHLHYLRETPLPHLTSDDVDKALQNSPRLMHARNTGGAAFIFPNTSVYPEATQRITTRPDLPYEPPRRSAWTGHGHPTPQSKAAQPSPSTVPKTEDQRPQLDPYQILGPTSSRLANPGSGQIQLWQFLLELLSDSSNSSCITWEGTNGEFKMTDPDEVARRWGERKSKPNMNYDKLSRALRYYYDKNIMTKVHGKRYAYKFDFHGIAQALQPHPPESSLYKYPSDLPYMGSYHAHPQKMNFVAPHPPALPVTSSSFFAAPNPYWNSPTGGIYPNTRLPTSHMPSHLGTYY
# Outline: as §1
# ELF1 = ELF1 (Homo sapiens, UniProt P32519 1-619); settings: protein: recombinant; tags: N-terminal GST; dsDNA, one strand shown
# ELF1, sequence (P32519 whole entry): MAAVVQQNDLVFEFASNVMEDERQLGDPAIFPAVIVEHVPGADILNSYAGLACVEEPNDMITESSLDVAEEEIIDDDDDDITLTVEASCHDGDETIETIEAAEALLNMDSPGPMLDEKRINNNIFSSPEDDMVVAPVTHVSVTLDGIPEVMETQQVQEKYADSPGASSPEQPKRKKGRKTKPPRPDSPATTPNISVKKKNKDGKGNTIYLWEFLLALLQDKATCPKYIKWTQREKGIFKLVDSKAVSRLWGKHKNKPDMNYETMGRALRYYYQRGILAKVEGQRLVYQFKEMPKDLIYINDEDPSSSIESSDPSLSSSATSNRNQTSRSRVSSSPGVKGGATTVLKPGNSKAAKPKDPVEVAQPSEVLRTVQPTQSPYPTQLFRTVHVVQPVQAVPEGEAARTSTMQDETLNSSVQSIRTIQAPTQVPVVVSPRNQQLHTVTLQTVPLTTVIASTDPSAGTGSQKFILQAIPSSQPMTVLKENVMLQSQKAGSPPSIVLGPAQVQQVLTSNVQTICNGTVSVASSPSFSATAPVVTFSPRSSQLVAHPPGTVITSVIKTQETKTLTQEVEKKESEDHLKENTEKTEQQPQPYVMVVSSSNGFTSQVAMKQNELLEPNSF
# Outline: as §1
# EHF = molecular target: T5, EHF (Homo sapiens, UniProt Q9NZC4 1-300); settings: protein: recombinant; tags: N-terminal GST; dsDNA, one strand shown
# T5 sequence: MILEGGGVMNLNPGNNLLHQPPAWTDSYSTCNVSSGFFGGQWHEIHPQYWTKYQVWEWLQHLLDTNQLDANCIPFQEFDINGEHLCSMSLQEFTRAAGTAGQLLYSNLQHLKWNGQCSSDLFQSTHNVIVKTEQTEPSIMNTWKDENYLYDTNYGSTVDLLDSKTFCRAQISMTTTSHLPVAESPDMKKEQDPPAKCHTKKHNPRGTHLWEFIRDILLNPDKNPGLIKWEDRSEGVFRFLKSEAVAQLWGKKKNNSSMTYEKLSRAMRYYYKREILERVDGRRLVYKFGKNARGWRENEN
# Outline: as §1
# SPI1 = SPI1 (Homo sapiens, UniProt P17947 1-270); settings: protein: recombinant; tags: N-terminal GST; dsDNA, one strand shown
# Outline: as §1
# SPIB = SPIB (Homo sapiens, UniProt Q01892 1-262); settings: protein: recombinant; tags: N-terminal GST; dsDNA, one strand shown
# SPIB, sequence (Q01892 whole entry): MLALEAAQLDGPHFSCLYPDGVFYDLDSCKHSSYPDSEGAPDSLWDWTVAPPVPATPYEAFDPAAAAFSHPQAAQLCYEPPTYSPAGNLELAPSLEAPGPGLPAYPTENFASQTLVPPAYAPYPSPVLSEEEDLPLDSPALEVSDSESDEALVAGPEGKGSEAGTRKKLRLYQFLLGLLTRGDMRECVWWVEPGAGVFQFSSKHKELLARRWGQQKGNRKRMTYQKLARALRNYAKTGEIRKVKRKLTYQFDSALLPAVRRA
# Outline: as §1
# ELK3 = molecular target: T6, ELK3 (Homo sapiens, UniProt P41970 1-407); settings: protein: recombinant; tags: N-terminal GST; dsDNA, one strand shown
# T6 sequence: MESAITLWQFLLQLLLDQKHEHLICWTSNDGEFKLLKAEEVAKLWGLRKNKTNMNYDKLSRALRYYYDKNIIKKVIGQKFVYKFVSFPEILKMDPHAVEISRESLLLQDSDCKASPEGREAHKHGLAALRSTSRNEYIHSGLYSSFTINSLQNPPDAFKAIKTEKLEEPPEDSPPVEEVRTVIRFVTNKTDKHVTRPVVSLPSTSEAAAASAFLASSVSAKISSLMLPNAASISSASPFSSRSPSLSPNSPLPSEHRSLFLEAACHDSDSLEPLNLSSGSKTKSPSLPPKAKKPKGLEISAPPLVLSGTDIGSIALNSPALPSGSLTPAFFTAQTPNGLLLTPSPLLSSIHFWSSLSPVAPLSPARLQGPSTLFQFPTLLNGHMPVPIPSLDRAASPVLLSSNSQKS
# Outline: as §1
# FEV = molecular target: T7, FEV (Homo sapiens, UniProt Q99581 1-238); settings: protein: recombinant; tags: N-terminal GST; dsDNA, one strand shown
# T7 sequence: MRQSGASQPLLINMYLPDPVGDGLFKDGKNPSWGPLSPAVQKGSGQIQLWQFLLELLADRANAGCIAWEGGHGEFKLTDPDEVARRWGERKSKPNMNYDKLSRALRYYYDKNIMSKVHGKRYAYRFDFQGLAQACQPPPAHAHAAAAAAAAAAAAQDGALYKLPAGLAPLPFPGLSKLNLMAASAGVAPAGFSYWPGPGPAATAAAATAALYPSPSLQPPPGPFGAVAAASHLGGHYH
# Outline: as §1
# ETV5 = ETV5 (Homo sapiens, UniProt P41161 1-510); settings: protein: recombinant; tags: N-terminal GST; dsDNA, one strand shown
# ETV5, sequence (P41161 whole entry): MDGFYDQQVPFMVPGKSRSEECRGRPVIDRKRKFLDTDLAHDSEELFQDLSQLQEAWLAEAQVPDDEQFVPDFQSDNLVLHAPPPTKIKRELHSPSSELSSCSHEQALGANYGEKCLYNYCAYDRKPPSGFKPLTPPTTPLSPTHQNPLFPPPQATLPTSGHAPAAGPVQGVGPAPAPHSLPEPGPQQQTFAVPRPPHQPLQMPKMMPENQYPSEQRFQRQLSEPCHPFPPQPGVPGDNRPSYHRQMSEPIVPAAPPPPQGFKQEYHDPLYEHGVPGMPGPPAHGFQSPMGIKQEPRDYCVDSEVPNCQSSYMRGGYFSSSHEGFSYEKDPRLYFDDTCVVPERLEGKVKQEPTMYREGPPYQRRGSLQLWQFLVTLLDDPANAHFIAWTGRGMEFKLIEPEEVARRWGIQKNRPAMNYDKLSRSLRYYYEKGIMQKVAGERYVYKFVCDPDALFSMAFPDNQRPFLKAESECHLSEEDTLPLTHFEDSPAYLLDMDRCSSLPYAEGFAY
# Outline: as §1
# HSF1 = HSF1 (Homo sapiens, UniProt Q00613 1-529); settings: protein: recombinant; tags: N-terminal GST; chain copies: 3; dsDNA, one strand shown
# HSF1, sequence (Q00613 whole entry): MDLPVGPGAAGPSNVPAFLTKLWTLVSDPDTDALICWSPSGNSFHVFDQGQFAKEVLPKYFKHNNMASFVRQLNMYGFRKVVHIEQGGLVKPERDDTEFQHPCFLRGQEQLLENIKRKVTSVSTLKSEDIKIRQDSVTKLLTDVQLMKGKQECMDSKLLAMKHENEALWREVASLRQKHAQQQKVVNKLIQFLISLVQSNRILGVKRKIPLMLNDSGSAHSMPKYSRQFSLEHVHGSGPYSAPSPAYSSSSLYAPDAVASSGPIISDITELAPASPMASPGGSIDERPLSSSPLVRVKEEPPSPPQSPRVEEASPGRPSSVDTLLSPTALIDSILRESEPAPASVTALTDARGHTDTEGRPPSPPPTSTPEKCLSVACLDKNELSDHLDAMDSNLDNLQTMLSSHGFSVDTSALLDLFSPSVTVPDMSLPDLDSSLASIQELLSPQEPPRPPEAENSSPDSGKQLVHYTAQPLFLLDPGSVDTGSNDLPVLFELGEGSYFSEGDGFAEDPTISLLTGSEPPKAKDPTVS
# Outline: as §1
# SPIC = molecular target: T8, SPIC (Homo sapiens, UniProt Q8N5J4 1-248); settings: protein: recombinant; tags: N-terminal GST; dsDNA, one strand shown
# T8 sequence: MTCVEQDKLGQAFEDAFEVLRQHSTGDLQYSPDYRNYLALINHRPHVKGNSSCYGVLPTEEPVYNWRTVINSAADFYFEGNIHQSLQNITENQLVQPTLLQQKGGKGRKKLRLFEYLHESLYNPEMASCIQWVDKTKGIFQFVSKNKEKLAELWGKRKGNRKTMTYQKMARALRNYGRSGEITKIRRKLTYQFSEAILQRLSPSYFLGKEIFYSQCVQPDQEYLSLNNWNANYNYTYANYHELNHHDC
# Outline: as §1
# ELF4 = ELF4 (Homo sapiens, UniProt Q99607 1-663); settings: protein: recombinant; tags: N-terminal GST; dsDNA, one strand shown
# ELF4, sequence (Q99607 whole entry): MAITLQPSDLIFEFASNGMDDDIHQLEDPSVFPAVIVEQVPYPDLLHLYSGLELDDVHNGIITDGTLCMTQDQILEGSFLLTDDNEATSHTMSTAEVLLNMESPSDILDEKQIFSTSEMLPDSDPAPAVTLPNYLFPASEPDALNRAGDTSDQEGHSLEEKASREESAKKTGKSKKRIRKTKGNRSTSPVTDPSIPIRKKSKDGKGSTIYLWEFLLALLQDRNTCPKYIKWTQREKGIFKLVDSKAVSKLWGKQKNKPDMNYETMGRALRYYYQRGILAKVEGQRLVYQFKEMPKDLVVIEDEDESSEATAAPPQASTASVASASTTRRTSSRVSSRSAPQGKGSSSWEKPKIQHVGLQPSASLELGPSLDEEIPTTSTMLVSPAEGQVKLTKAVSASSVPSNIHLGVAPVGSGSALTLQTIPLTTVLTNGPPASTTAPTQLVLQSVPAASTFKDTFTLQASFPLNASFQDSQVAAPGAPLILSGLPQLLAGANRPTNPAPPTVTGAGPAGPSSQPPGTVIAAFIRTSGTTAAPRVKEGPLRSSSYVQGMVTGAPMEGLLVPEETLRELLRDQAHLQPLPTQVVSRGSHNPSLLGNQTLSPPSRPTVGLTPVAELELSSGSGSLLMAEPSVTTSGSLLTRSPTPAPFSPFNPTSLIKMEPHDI
# Outline: as §1
# ELK4 = molecular target: T9, ELK4 (Homo sapiens, UniProt P28324-2 1-405); settings: protein: recombinant; tags: N-terminal GST; dsDNA, one strand shown
# T9 sequence: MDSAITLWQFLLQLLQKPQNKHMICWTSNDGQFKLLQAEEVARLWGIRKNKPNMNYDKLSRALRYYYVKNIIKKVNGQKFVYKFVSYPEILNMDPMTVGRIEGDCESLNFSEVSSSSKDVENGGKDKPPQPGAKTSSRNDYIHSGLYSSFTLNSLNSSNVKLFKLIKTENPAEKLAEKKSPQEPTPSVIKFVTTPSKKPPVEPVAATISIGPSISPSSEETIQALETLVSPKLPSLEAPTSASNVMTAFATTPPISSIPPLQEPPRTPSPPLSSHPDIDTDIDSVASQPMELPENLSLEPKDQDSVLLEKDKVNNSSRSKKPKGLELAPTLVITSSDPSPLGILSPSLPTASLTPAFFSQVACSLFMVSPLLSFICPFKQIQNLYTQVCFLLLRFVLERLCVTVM
# Outline: as §1
# ETV2 = molecular target: T10, ETV2 (Homo sapiens, UniProt O00321 1-342); settings: protein: recombinant; tags: N-terminal GST; dsDNA, one strand shown
# T10 sequence: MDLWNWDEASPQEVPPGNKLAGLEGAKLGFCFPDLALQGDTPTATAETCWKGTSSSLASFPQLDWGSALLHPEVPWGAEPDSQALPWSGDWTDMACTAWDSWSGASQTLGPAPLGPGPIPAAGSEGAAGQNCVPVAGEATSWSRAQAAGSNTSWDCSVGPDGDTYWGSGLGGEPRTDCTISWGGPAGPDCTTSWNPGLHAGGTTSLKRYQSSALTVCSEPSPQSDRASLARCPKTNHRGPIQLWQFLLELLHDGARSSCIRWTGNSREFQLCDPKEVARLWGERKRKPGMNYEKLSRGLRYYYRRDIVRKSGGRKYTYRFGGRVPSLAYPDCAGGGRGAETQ
# Outline: as §1
# ELF3 = molecular target: T11, ELF3 (Homo sapiens, UniProt P78545 1-371); settings: protein: recombinant; tags: N-terminal GST; dsDNA, one strand shown
# T11 sequence: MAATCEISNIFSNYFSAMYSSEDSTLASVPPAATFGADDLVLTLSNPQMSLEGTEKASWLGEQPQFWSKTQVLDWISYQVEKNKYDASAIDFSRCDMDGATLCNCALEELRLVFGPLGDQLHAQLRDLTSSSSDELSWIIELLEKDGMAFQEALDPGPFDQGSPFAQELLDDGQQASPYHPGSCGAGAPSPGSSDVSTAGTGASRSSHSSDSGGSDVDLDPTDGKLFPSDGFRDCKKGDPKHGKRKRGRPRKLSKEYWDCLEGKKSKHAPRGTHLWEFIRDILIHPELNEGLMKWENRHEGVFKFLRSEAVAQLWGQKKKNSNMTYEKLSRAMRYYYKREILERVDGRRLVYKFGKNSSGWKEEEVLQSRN
# Outline: as §1
# CRX = CRX (Homo sapiens, UniProt O43186 1-299); settings: protein: recombinant; tags: N-terminal GST; dsDNA, one strand shown
# CRX, sequence (O43186 whole entry): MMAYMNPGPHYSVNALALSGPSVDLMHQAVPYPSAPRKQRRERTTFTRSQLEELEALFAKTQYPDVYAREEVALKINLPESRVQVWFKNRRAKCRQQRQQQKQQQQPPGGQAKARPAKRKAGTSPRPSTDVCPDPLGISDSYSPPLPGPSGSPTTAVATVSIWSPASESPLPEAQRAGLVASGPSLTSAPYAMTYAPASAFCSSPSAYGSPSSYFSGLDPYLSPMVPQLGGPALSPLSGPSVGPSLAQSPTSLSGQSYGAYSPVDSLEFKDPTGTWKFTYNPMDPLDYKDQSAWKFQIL
# Outline: as §1
# ETV1 = ETV1 (Homo sapiens, UniProt P50549 1-477); settings: protein: recombinant; tags: N-terminal GST; dsDNA, one strand shown
# ETV1, sequence (P50549 whole entry): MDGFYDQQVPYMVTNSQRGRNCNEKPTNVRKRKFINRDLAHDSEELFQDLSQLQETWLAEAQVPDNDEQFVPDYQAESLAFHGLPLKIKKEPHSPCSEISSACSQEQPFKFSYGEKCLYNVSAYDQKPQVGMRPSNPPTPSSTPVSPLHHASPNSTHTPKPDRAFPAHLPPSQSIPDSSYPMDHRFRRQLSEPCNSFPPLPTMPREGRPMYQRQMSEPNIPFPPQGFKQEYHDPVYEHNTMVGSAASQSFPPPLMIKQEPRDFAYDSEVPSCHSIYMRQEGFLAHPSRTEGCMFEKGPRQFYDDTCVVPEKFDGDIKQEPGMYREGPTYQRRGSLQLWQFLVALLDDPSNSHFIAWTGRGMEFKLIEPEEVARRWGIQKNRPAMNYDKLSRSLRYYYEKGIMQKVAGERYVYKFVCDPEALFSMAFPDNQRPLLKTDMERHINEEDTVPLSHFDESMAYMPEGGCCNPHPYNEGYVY
# Outline: as §1
sequence,measurement,setting,value
TCCGAA,binding signal,FLI1,"1.35 fold enrichment (6-mer frequency, TF over GST control)"
same,binding signal,ELK1,"1.28 fold enrichment (6-mer frequency, TF over GST control)"
same,binding signal,GABPA,"1.37 fold enrichment (6-mer frequency, TF over GST control)"
same,binding signal,ERG,"1.3 fold enrichment (6-mer frequency, TF over GST control)"
same,binding signal,ELF1,"1.23 fold enrichment (6-mer frequency, TF over GST control)"
same,binding signal,EHF,"1.41 fold enrichment (6-mer frequency, TF over GST control)"
same,binding signal,SPI1,"1.25 fold enrichment (6-mer frequency, TF over GST control)"
same,binding signal,SPIB,"1.44 fold enrichment (6-mer frequency, TF over GST control)"
same,binding signal,ELK3,"1.18 fold enrichment (6-mer frequency, TF over GST control)"
same,binding signal,FEV,"1.24 fold enrichment (6-mer frequency, TF over GST control)"
same,binding signal,ETV5,"1.31 fold enrichment (6-mer frequency, TF over GST control)"
same,binding signal,HSF1,"1.48 fold enrichment (6-mer frequency, TF over GST control)"
same,binding signal,SPIC,"1.43 fold enrichment (6-mer frequency, TF over GST control)"
same,binding signal,ELF4,"1.21 fold enrichment (6-mer frequency, TF over GST control)"
same,binding signal,ELK4,"1.23 fold enrichment (6-mer frequency, TF over GST control)"
same,binding signal,ETV2,"1.46 fold enrichment (6-mer frequency, TF over GST control)"
same,binding signal,ELF3,"1.1 fold enrichment (6-mer frequency, TF over GST control)"
same,binding signal,CRX,"1.28 fold enrichment (6-mer frequency, TF over GST control)"
same,binding signal,ETV1,"1.19 fold enrichment (6-mer frequency, TF over GST control)"
